For 19 molecules, Potency results are on record in PubChem BioAssay (NCATS).

Records with an inconclusive call do not appear. Entries that show only a call come without a potency. Calls of active or inactive are those of the source. Calls come from the whole dose curve.
Potency is the fitted concentration of half-maximal effect.

Sequence of Nucleoprotein (Lymphocytic choriomeningitis virus (strain Armstrong)) (P09992 whole entry, looked up): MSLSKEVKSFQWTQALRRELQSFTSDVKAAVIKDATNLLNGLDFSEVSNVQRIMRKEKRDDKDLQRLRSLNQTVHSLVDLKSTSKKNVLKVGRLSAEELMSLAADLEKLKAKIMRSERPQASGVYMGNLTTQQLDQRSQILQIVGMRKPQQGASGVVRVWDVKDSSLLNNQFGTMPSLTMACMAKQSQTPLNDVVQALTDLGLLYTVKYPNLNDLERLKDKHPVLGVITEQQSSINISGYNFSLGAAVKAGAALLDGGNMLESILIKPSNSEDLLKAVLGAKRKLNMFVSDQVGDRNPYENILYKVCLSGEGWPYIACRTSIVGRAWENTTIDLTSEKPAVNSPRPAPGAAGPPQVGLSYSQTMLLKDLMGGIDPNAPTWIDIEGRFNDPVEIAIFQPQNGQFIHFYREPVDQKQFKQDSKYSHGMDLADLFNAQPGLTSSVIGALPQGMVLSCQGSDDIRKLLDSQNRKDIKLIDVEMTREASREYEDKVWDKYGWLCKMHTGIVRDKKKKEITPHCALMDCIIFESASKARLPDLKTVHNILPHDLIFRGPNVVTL

The test addresses Nucleoprotein (Lymphocytic choriomeningitis virus (strain Armstrong)) (UniProt P09992). The experiment in a line: qHTS for Inhibitors of the Functional Ribonucleoprotein Complex (vRNP) of Lymphocytic Choriomeningitis Arenaviruses (LCMV): LCMV Primary Screen - GLuc reporter signal (AID 1347086). Note: nearly all actives have a fitted effect of over 70% in size. To be noted: LCMV minigenome vRNP cell assay, Gaussia luciferase reporter; series mostly up to 57.5 µM. (In qHTS, concentration-response curves come from the screen itself.)
On to `Nc1ccc2c(c1)CN1C(=O)c3ccccc3C1=N2`, for which the Potency result was “inactive”.

In the case of `CCOC(=O)COc1ccc2c(C)c(CCN(CC)CC)c(=O)oc2c1Cl`, the Potency entry is “inactive”. For `O=C(CCC1CCN(Cc2ccccc2)CC1)c1ccc2c(c1)NCCCC2`, the Potency entry is “inactive”.

With `Cc1c(N)c(=O)n(-c2ccccc2)n1C`, the Potency entry is “inactive”. For the molecule `CCCCC1C(=O)N(c2ccccc2)N(c2ccc(O)cc2)C1=O` (centres undefined), the Potency entry was “inactive”. Regarding `O=C(c1cc(O)c(O)c(O)c1)c1ccc(O)c(O)c1O`, the Potency result is “inactive”. `COC1=C(OC)C(=O)C(CCCCCCCCCCO)=C(C)C1=O`: the Potency entry is “inactive”. In the case of `O=C(O)Cc1ccc(CCNS(=O)(=O)c2ccc(Cl)cc2)cc1`, the Potency entry is “inactive”. `CC(C)N=C(N)/N=C(\N)Nc1ccc(Cl)cc1`: the Potency entry is “inactive”.

In the case of `CC(C)(C)CC(C)(C)c1ccc(O)c(Cc2ccc(Cl)cc2Cl)c1`, the Potency result was “inactive”. As for `CCCCN1CCCC[C@H]1C(=O)Nc1c(C)cccc1C`, the Potency result was “inactive”. For `Clc1ccc(C(Cn2ccnc2)OCc2c(Cl)cccc2Cl)c(Cl)c1` (centres undefined), the Potency result is “inactive”. With `Oc1c(Cl)cc(Cl)c2cccnc12` the entry was “inactive”; with `COc1ccc(CCN(C)CCCC(C#N)(c2cc(OC)c(OC)c(OC)c2)C(C)C)cc1OC` (centres undefined), “inactive”; with `COc1ccc2cc3[n+](cc2c1OC)CCc1cc2c(cc1-3)OCO2`, 19.3 µM (active). On to `NC(N)=NC(=O)c1nc(Cl)c(N)nc1N`, for which the Potency result was “inactive”. Consider `Clc1ccc(CO/N=C(\Cn2ccnc2)c2ccc(Cl)cc2Cl)c(Cl)c1`, for which the Potency entry was “inactive”. As for `CCc1cc(Cl)c(OC)c(C(=O)NC[C@@H]2CCCN2CC)c1O`, the Potency entry is “inactive”.

For `COc1cc(C(=O)OCCCN2CCCN(CCCOC(=O)c3cc(OC)c(OC)c(OC)c3)CC2)cc(OC)c1OC`, the Potency result is “inactive”.
